Source: PubChem BioAssay (several laboratories)
MEKK2wt PB1 HTS – modulators of MEK5 binding to wildtype MEKK2, primary screen, biochemical, multiplex bead flow cytometry, Alexa488-MEK5. actives 1.1% (n = 290,000). Alexa488-MEK5 binding to MEKK2 WT; actives lie on both sides. binding response (% of control), % at 10 µM; in the data active means binding response below about 67% or above about 130%
Rce1 inh – yeast Rce1p protease inhibitors, primary screen, biochemical, fluorescence, cell-free homogeneous; CAAX prenyl protease 2 (Saccharomyces cerevisiae (strain ATCC 204508 / S288c)), Q03530; yeast membranes, quenched prenylated peptide cleavage fluorescence; calls only; actives 0.27% (n = 290,000);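 active means fall in fluorescence gain of 50% or more versus controls, with final raw signal at or below 3038400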
Target sequence (Q03530 whole entry, looked up): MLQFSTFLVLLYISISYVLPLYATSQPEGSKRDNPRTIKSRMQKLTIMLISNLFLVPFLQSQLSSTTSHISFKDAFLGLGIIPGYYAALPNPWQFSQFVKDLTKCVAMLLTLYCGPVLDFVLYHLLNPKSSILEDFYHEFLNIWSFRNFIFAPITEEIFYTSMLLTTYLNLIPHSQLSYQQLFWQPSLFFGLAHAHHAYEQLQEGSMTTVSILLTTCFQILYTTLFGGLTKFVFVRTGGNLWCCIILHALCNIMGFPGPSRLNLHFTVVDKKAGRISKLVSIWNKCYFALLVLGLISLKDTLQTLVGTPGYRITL
MEKK2 mut-MEK5 – MEK5 binding signal on mutant MEKK2 PB1, primary screen, biochemical, multiplex bead flow cytometry, Alexa488-MEK5; Alexa488-MEK5 binding to MEKK2 mutant; percent response, % at 10 µM; actives 0.35% (n = 290,000); AID 1530, 2009; in the data active means percent response above about 24%, passing the limit was not always enough
UBC13 polyUb – UBC13 polyubiquitin chain formation inhibitors, primary screen, biochemical, TR-FRET, uHTS. Ubiquitin-conjugating enzyme E2 N (Homo sapiens), P61088. inhibition, % at 20 µM. actives 0.47% (n = 330,000). AID 485273, 2010; in the data active means inhibition above about 45%, passing the limit was not always enough
Target sequence (P61088 whole entry, looked up): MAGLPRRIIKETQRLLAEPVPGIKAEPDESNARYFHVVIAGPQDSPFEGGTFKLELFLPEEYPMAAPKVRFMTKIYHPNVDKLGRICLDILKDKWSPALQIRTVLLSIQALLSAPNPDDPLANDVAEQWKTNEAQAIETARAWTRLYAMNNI
MEKK3 PB1 HTS – modulators of MEKK3-MEK5 PB1 binding, primary screen, biochemical, wildtype MEKK3, multiplex bead flow cytometry, Alexa488-MEK5; Mitogen-activated protein kinase kinase kinase 3 (Homo sapiens), Q99759; bead-based flow cytometry, Alexa488-MEK5 binding to MEKK3; actives lie on both sides; 0 = blocked by unlabeled MEK5, 100 = vehicle; binding response (% of control), % at 10 µM; AID 1529, 2009; actives 1.4% (n = 290,000);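 active means binding response more than 3 SD above or below the average of its plate-row segment, actives on both sides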;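 further: Alexa488 bead fluorescence after subtracting the streptavidin-only scavenger bead signal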
MEKK2wt confirm – modulators of MEK5 binding to wildtype MEKK2, confirmation, biochemical, single concentration, multiplex bead flow cytometry; shares compounds with MEKK3 PB1 HTS; Alexa488-MEK5 binding to MEKK2 WT; actives lie on both sides; binding response (% of control), % at 10 µM; actives 2.4% (n = 5,900); AID 1892, 2009; in the data active means binding response below about 16% or above about 210%; inactive means in between
MEKK2mut confirm – mutant MEKK2 PB1-MEK5 binding signal retest – biochemical, single concentration, multiplex bead flow cytometry, confirmation; Alexa488-MEK5 binding to MEKK2 mutant; actives 2% (n = 5,900); percent response, % at 10 µM; shares compounds with MEKK3 PB1 HTS; AID 1893, 2009; in the data active means percent response mostly above about 71%, no sharp cut-off; inactive means mostly below about 38%;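 further: higher means compound restores mutant binding toward wildtype level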
MEKK3-MEK5 inh – MEKK3 wild-type PB1 binding to MEK5, inhibitors, confirmation, biochemical, bead multiplex flow cytometry, single concentration, wildtype. binding response (% of control), % at 10 µM. Alexa488-MEK5 binding to MEKK3; active compounds read low. shares compounds with MEKK3 PB1 HTS. actives 1.8% (n = 5,900). AID 1894, 2009;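 active means binding response below 72% of control, or above a set upper limit, though filed actives all read lower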;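 further: lower values mean stronger disruption of MEK5 binding to MEKK3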
Of the large screens only hits and unclear results are named; the others gave an inactive call (follow-up assays come after a bar, where shown); [ ] = remark or other dose. Hits are enriched below; roughly 2.5% of the tested compounds scored in any of these assays.

COc1ccc(-c2nn(-c3ccccc3)cc2/C=C/C(=O)OCC(=O)Nc2cccc(C#N)c2)cc1	MEKK3 PB1 HTS 130 | MEKK2wt confirm inactive | MEKK2mut confirm inactive | MEKK3-MEK5 inh inactive
CC1CCCC(NC(=O)COC(=O)Cc2ccc(Br)cc2)C1C (stereo unspecified)	none
O=C(CN1N=C(c2ccc(Cl)cc2)CCC1=O)NCc1cccnc1	MEKK3 PB1 HTS 142.0 | MEKK2wt confirm inactive | MEKK2mut confirm inactive | MEKK3-MEK5 inh inactive
O=C1CC(c2ccccc2)CC(O)=C1C=NCCCN1CCOCC1 (stereo unspecified)	MEKK3 PB1 HTS 81[inhibitor] | MEKK2wt confirm inactive | MEKK2mut confirm inactive | MEKK3-MEK5 inh inactive
CSc1cccc(NC(=S)NN(C)C)c1	MEKK2wt PB1 HTS 60[inhibitor], MEKK3 PB1 HTS 68[inhibitor] | MEKK2wt confirm inactive | MEKK2mut confirm inactive | MEKK3-MEK5 inh inactive
CCc1cc2ccc(C)cc2nc1SCC(=O)Nc1cc(C)on1	none
COc1ccc(S(=O)(=O)N2N=C(c3ccc(NS(C)(=O)=O)cc3)CC2c2ccco2)cc1 (stereo unspecified)	none
O=C(O)COc1ccccc1/C=C1\SC(=S)N(c2cccnc2)C1=O	none
CC1(C)CC[C@]2(C(=O)O)CC[C@]3(C)C(=CC[C@@H]4[C@@]5(C)CC[C@H](O)C(C)(C)[C@@H]5CC[C@]43C)[C@@H]2C1	MEKK2wt PB1 HTS 150 (no result: Rce1 inh) | MEKK2wt confirm inactive | MEKK2mut confirm inactive | MEKK3-MEK5 inh inactive
Cn1c(=O)oc2cc(S(=O)(=O)NCc3ccc(Cl)cc3)ccc21	MEKK2wt PB1 HTS -6.0[inhibitor], MEKK3 PB1 HTS 0.0[inhibitor] | MEKK2wt confirm inactive | MEKK2mut confirm inactive | MEKK3-MEK5 inh inactive
Cc1nn(Cc2ccccc2)c(=O)n1N(C)c1ncc(C(F)(F)F)cc1Cl	none
Cc1nc2c(C)cccn2c1/C(O)=C1\C(=O)C(=O)N(CCN(C)C)C1c1ccccc1 (stereo unspecified)	none
CSc1ccccc1C(=O)Nc1ccc2c(c1)CCC2	none
COc1cc(Br)cc(Br)c1OCC(=O)N/N=C/c1c(C)n(C)n(-c2ccccc2)c1=O	none
Cc1cc(C)n(S(=O)(=O)c2ccccc2[N+](=O)[O-])n1	none
COc1cc(Cl)cc2c1Sc1ccccc1/C2=C/CCN(C)C	MEKK2wt PB1 HTS 167 | MEKK2wt confirm inactive | MEKK2mut confirm inactive | MEKK3-MEK5 inh inactive
CCCCn1cc(SCC(=O)O)c2ccccc21	MEKK2wt PB1 HTS -1.0[inhibitor], MEKK3 PB1 HTS -1.0[inhibitor] | MEKK2wt confirm inactive | MEKK2mut confirm inactive | MEKK3-MEK5 inh inactive
CC(C)(C)N(Cc1ccccc1)C(=O)COC(=O)CCN1C(=O)C2CC=CCC2C1=O (stereo unspecified)	none (no result: MEKK2wt PB1 HTS, Rce1 inh, MEKK2 mut-MEK5, MEKK3 PB1 HTS)
C/C(=N\NC(=O)Cn1cc([N+](=O)[O-])cn1)c1ccc(O)cc1	none
CN(C)n1cccc1/C=C(\C#N)S(=O)(=O)c1ccc(Cl)cc1	MEKK3 PB1 HTS 139.0 | MEKK2wt confirm inactive | MEKK2mut confirm inactive | MEKK3-MEK5 inh inactive
CC(C)=CC(=O)Nc1ccc(S(=O)(=O)Nc2ccccn2)cc1	none
CCOC(=O)Cc1nc(-c2ccccc2)n[nH]1	MEKK2wt PB1 HTS 1.0[inhibitor] | MEKK2wt confirm inactive | MEKK2mut confirm inactive | MEKK3-MEK5 inh inactive
O=[N+]([O-])c1cccc(-c2cn3ccccc3n2)c1	none
Cc1noc(C)c1S(=O)(=O)N(CC(=O)NC1CCCC1)c1ccc(C(C)C)cc1	none
COC(=O)c1ccc(N2CCN(S(=O)(=O)c3ccc(Br)cc3)CC2)c([N+](=O)[O-])c1	MEKK3 PB1 HTS 129 | MEKK2wt confirm inactive | MEKK2mut confirm inactive | MEKK3-MEK5 inh inactive
Brc1cccc(/C=N/Nc2nn[nH]n2)c1	none
COc1cc2c3nnc(-c4ccccc4)c-3cn(Cc3ccccc3F)c2cc1OC	MEKK2wt PB1 HTS 153.0 | MEKK2wt confirm inactive | MEKK2mut confirm inactive | MEKK3-MEK5 inh inactive
CC1CCC(CN2C(Nc3ccccc3)=NC[C@@H]2C)CC1 (stereo partly specified)	none
CCC(c1nnnn1CCOC)N1CCN(Cc2ccccc2OC)CC1 (stereo unspecified)	MEKK2 mut-MEK5 25 | MEKK2wt confirm inactive | MEKK2mut confirm inactive | MEKK3-MEK5 inh inactive
O=C(c1cc2nc(-c3ccc(Cl)cc3)cc(C(F)(F)F)n2n1)N1CCOCC1	none
Cc1cccc(-n2c(SCC(=O)N3CC(=O)Nc4ccccc43)nc3ccccc3c2=O)c1	none
CCn1c(SCC(=O)NCC(=O)Nc2ccc(F)cc2)nnc1-c1cccs1	MEKK2wt PB1 HTS -4.0[inhibitor], MEKK3 PB1 HTS 0.0[inhibitor] | MEKK2wt confirm inactive | MEKK2mut confirm inactive | MEKK3-MEK5 inh inactive
O=C1CC(=C(c2ccccc2)c2ccccc2)C(=O)N1CCCCN1CCN(c2cccc(Cl)c2)CC1	MEKK2wt PB1 HTS 142.0 | MEKK2wt confirm inactive | MEKK2mut confirm inactive | MEKK3-MEK5 inh inactive
O=C(CCc1nnc(Cc2ccc(-c3ccccc3)cc2)o1)NCCc1cccnc1	none
Cc1ccc(/C=N/NC(=O)c2ccoc2C)o1	MEKK3 PB1 HTS 130 | MEKK2wt confirm inactive | MEKK2mut confirm inactive | MEKK3-MEK5 inh inactive
CCN(c1cccc(C)c1)S(=O)(=O)c1ccc2c(c1)CCCN2C(C)=O	none
CCCC(=O)OC1CC(C)N(C(=O)c2ccccc2)c2ccc(C)cc21 (stereo unspecified)	MEKK2wt PB1 HTS 21[inhibitor], MEKK3 PB1 HTS 12[inhibitor] | MEKK2wt confirm inactive | MEKK2mut confirm inactive | MEKK3-MEK5 inh inactive
COc1ccc(/C=N/NC(=O)CCn2nc(C)cc2C)cc1	MEKK3 PB1 HTS 133.0 | MEKK2wt confirm inactive | MEKK2mut confirm inactive | MEKK3-MEK5 inh inactive
CCOC(=O)C1=C(C)N(C)C(C)=C(C(=O)OCC)C1c1ccc(Cl)cc1	MEKK3 PB1 HTS 130.0 | MEKK2wt confirm inactive | MEKK2mut confirm inactive | MEKK3-MEK5 inh 46.0
Cc1nn(Cc2ccc(Cl)cc2)c(C)c1NC(=O)CSc1n[nH]c(C)c1[N+](=O)[O-]	MEKK3 PB1 HTS 142 | MEKK2wt confirm inactive | MEKK2mut confirm inactive | MEKK3-MEK5 inh inactive
O=[N+]([O-])c1ccc(N2CCN(C(=S)c3cccc([N+](=O)[O-])c3)CC2)cc1	none
CNC(=O)c1c(NC(=O)c2ccc(N3C(=O)CCC3=O)cc2)sc2c1CCCC2	none
CS(=O)(=O)c1ccc2nc(NC(=O)c3ccc(Cn4cc(Br)cn4)o3)sc2c1	none
O=C(NNC(=S)Nc1ccc(Br)cc1)c1ccc(N2CCOCC2)c([N+](=O)[O-])c1	MEKK3 PB1 HTS 137 | MEKK2wt confirm inactive | MEKK2mut confirm inactive | MEKK3-MEK5 inh inactive
